From PubChem
Compounds with a hit are over-represented: about 9.5% of the library has one in this group of screens.
RE007 growth inh – less growth of the S. pombe RE007 Vpr strain; S. pombe RE007 Vpr strain, BacTiter-Glo ATP luminescence, 24 h; Potency, µM (titrated, usually from 92.2 µM), for the others: at the top dose activity change, negative = less growth, hits mostly inhibitors; hit rate 0.21% among 360,000; AID 651644; active = well fitted falling curve with a large enough effect; inconclusive = small, poorly fitted or top-dose-only effect; inactive = no such curve, though single readings can be large or run the other way; note: % is set by controls: 0 for no effect and ±100 for the full control effect; nearly all actives have a fitted effect of over 50% in size
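Fission yeast strain RE007, carrying one chromosomally integrated HIV-1 vpr copy, was seeded at OD 0.01 in PMG+AL medium with 23 nL pinned compound. After 24 h at 30 °C and 99% humidity, viability was read by BacTiter-Glo luminescence.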
Pf growth 48h – inhibits P. falciparum growth in the first generation, 48 h; P. falciparum luciferase growth in erythrocytes, 48 h; Potency, µM (highest dose often 28.7 µM), for the others: at the highest dose activity change, negative = inhibition, most hits filed as inhibitors; hit rate 5.9% among 310,000; note: % is set by controls: 0 for no effect and ±100 for the full control effect
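Cell-based growth assay: transgenic P. falciparum expressing firefly luciferase, cultured in red cells within RPMI 1640 containing 0.5% w/v Albumax, 24 mM bicarbonate and gentamycin. A drop in luciferase activity indicates inhibition.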
Pf growth 96h – P. falciparum growth inhibition at 96 hour, primary screen for plastid delayed-death inhibitors; Potency, µM (series often up to 28.7 µM), for inactives: at the highest dose activity change, negative = inhibition, hits mostly inhibitors; AID 504834; hit rate 6.9% among 320,000; P. falciparum luciferase reporter growth, 96 h; note: % is set by controls: 0 for no effect and ±100 for the full control effect
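P. falciparum expressing integrated firefly luciferase, in erythrocytes at 2% hematocrit, 0.05% parasitemia, incubated with compounds 96 h at 37 C, 5% CO2. Growth inhibition read as loss of luminescence; two-generation exposure targets delayed-death apicoplast inhibitors.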
SARS PLpro yeast – SARS-CoV PLP inhibition in yeast; S. cerevisiae expressing SARS-CoV PLpro, growth rescue; hit rate 0.19% among 330,000; AID 485353; Potency, µM (highest dose often 32.9 µM), inactives show at the top dose activity, positive = growth rescue, most hits filed as activators; calls by dose curve; note: 0% is about no effect; nearly all actives have a fitted effect of over 55% in size
NS1 inh – blocks influenza NS1 protein function; Potency, µM (top dose mostly 46.1 µM), without a hit: at the top dose activity, positive = more growth; hit rate 0.4% among 270,000; calls by dose curve; note: actives are rising curves; nearly all actives have a fitted effect of over 50% in size
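OD600 was taken as the measure of yeast growth restored by compound in an NS1-expressing S. cerevisiae strain. Cells had been washed out of glucose medium and diluted 1:100 into galactose -URA medium, pH 6.0.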
Active calls of the source: *; [ ] = remark or other dose. Unless noted, calls come from the whole dose curve; as a rule, active = well fitted inhibition curve with a large enough effect; inconclusive = small, poorly fitted or top-dose-only effect, or another doubt; inactive = no such curve, though single readings can be large or run the other way. Potency is the fitted concentration of half-maximal effect.

`COc1ccc(OC)c(N2Cc3ccccc3C2=N)c1` gave RE007 growth inh -13.7%, Pf growth 48h 6.0%, Pf growth 96h 5.86µM*, SARS PLpro yeast 1.2% and NS1 inh 6.4%.
`O=C(O)C1CC2(C1)CC(C(=O)O)C2` (configuration not stated) gave NS1 inh -2.8%.
Screening CC(=O)Nc1ccc(S(=O)(=O)NNC(=O)COc2ccc(C)cc2)cc1 returned RE007 growth inh 1.7%, Pf growth 48h 11.7%, Pf growth 96h 3.5%, SARS PLpro yeast 4.2% and NS1 inh 6.9%.
`COC(=O)N(C)C[C@H]1OCc2cn(nn2)CCCC(=O)N([C@@H](C)CO)C[C@@H]1C` gave RE007 growth inh 7.4%.
`COc1ccc(S(=O)(=O)NCC(c2ccc3c(c2)OCO3)N2CCOCC2)cc1` (configuration not stated) gave RE007 growth inh -2.4%, Pf growth 48h 8.6%, Pf growth 96h 50.5% and SARS PLpro yeast 3.6%.
Screening O=C(O)[C@@H]1[C@@H]2C[C@@H]3[C@@H](OC(=O)[C@@H]31)[C@H]2Br returned NS1 inh 0.0%.
Screening CCOc1cc(CNC(C)C)c(Cl)cc1OCC(=O)NCCc1ccccc1 returned RE007 growth inh 2.1%, Pf growth 96h inconclusive, SARS PLpro yeast 4.1% and NS1 inh 1.4%.
Screening COCCn1c(SCC(=O)NN2C(=O)NC(C)(c3ccccc3)C2=O)nnc1-c1ccncc1 (configuration not stated) returned RE007 growth inh 15.4%, Pf growth 48h -20.4%, Pf growth 96h 0.0% and SARS PLpro yeast 3.0%.
C[C@H]1CN(S(=O)C(C)(C)C)[C@H](CCO)/C1=C\CCO (some centres not stated) was read as RE007 growth inh -8.0%.
CCC(C)NC(=O)CNC(=S)N(Cc1ccccc1)Cc1cccnc1 (configuration not stated) was read as RE007 growth inh 5.5%, Pf growth 48h -4.3%, Pf growth 96h 0.0%, SARS PLpro yeast -8.2% and NS1 inh 1.7%.
`C=CCn1c(SCC(=O)NCC2CCCO2)nc2scc(-c3ccc(OC)cc3)c2c1=O` (configuration not stated) gave RE007 growth inh 6.1%, Pf growth 48h 13.0%, Pf growth 96h 5.22µM*, SARS PLpro yeast 0.5% and NS1 inh 2.4%.
Screening Cc1cnc(C(=O)NNC(=O)c2ccc(Br)cc2)cn1 returned RE007 growth inh inconclusive, Pf growth 48h 11.7µM*, Pf growth 96h inconclusive and SARS PLpro yeast 1.2%.
COc1cccc(CNC(=O)C(c2ccc(Cl)cc2)C(C)C)c1 (configuration not stated) was read as RE007 growth inh -15.6%, Pf growth 48h 9.28µM*, Pf growth 96h 6.57µM*, SARS PLpro yeast 11.0% and NS1 inh 6.8%.
Screening CC(=O)c1ccc(S(=O)(=O)NCc2ccc(C(=O)NCC(c3ccccc3)N(C)C)cc2)cc1 (configuration not stated) returned RE007 growth inh -20.2%, Pf growth 48h 13.1µM*, Pf growth 96h inconclusive, SARS PLpro yeast -3.6% and NS1 inh 6.7%.
`C[C@H](CO)N1C[C@H](C)[C@@H](CN(C)Cc2ccc3c(c2)OCO3)Oc2ccc(NS(C)(=O)=O)cc2C1=O` gave RE007 growth inh -18.5% and SARS PLpro yeast -1.9%.
`O=C(c1ccc(S(=O)(=O)N2CCCCCC2)cc1)N1CCN(Cc2ccccc2)CC1` gave RE007 growth inh 4.4%, Pf growth 48h inconclusive, Pf growth 96h inconclusive and SARS PLpro yeast -6.2%.
For O=C(Nc1cccc(Cl)c1)OC1CCCCc2cccnc21 (configuration not stated) the results were RE007 growth inh -10.9%, Pf growth 48h 3.7µM*, Pf growth 96h -24.6%, SARS PLpro yeast -2.9% and NS1 inh -51.5%.
`O=C(/C=C/c1cccs1)c1cc(Cl)ccc1O` gave RE007 growth inh -20.9%, Pf growth 48h inconclusive, Pf growth 96h -5.4%, SARS PLpro yeast -1.2% and NS1 inh -1.8%.
